Compound activity from PubChem.
IL1B secr inh: qHTS for Inhibitors of Inflammasome Signaling: IL-1-beta AlphaLISA Primary Screen | THP-1 LPS/ATP IL-1B secretion, AlphaLISA, 16 h; stronger effect = lower value | activity change, % at 57.5 µM | hit rate 4.7% among 360,000; in the data active = activity change below about -50%; inconclusive = mostly about -30% to -49%
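THP-1 cells pretreated 1 hr with compounds (up to 57.5 uM final), then stimulated with LPS (250 ng/mL final) plus ATP (1.25 mM final); secreted IL-1B measured by AlphaLISA after 16 hr, decreased signal indicating inhibition.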
HT1080NT lethal: qHTS for induction of synthetic lethality in tumor cells producing 2HG: qHTS for the HT-1080-NT fibrosarcoma cell line; Potency, µM (doses to about 46.1 µM), inactives show top-dose activity, negative = less viability, hits mostly cytotoxic; HT-1080-NT fibrosarcoma viability, CellTiter-Glo ATP luminescence, 48 h; hit rate 1.6% among 360,000;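 note: NT is the 2HG producing partner of a matched IDH1 knockdown line; potency is the fitted concentration of half-maximal effect; 0% = DMSO-treated cells and -100% = media-only wells without cells; nearly all actives have a fitted effect of over 55% in size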
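Fibrosarcoma NT cells, 750 per well in 5% FBS RPMI, were exposed to compound for 48 hours. Viability: CellTiter-Glo luminescence.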
HT1080 IDH1KD tx: qHTS for induction of synthetic lethality in tumor cells producing 2HG: qHTS for the HT-1080-IDH1KD cell line. AID 686971, 2013. HT-1080 IDH1 knockdown viability, ATP luminescence, 48 h. hit rate 2% among 360,000. Potency, µM (titrated, usually from 46.1 µM), inactives show top-dose activity, negative = toxicity, usual class: cytotoxic;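 note: potency is the fitted concentration of half-maximal effect; 0% = DMSO wells and -100% = cell-free medium wells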
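Assay cells: HT-1080 with IDH1 knockdown, 750 per well, RPMI/5% FBS. Exposure: 48 h at 37 °C following 2 h pre-incubation. Read: CellTiter-Glo luminescence; fitted concentration-response, curve class assigned.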
TDP1 cell CPT: qHTS for Inhibitors of human tyrosyl-DNA phosphodiesterase 1 (TDP1): qHTS in cells in presence of CPT | chicken DT40 Tdp1-/-;hTDP1 cells + 20 nM CPT, ATP luminescence, 48 h | Potency, µM (highest dose often 46.2 µM), for inactives: top-dose activity change, negative = growth inhibition, usual class: inhibitors | hit rate 12% among 420,000 | AID 686979, 2013; note: potency is the fitted concentration of half-maximal effect; nearly all actives have a fitted effect of over 55% in size
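Cell growth measured by CellTiter-Glo luminescence after a minimum 48 h, 37 C compound exposure with 20 nM CPT in Tdp1-knockout DT40 cells stably expressing hTDP1, seeded 400/well; qHTS titration format.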
TDP1 cell noCPT: qHTS for Inhibitors of human tyrosyl-DNA phosphodiesterase 1 (TDP1): qHTS in cells in absence of CPT | DT40 Tdp1-/- hTDP1 cells, no CPT, ATP luminescence, 48 h | Potency, µM (series often up to 46.2 µM), for inactives: top-dose activity change, negative = growth inhibition, actives largely listed as inhibitors | hit rate 15% among 420,000; note: potency is the fitted concentration of half-maximal effect; nearly all actives have a fitted effect of over 55% in size
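Stably hTDP1-transfected Tdp1-null chicken DT40 cells were treated with library compounds minus camptothecin and grown for at least 48 hr at 37 °C, after which cellular ATP was quantified by luminescence.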
The depositor's hits bear a star; u = inconclusive; x = not tested or not shown; [ ] = dose if it differs, or a comment. Hits are enriched below; roughly 19% of the tested compounds scored in any of these assays. Unless noted, calls come from the whole dose curve; as a rule, active = well fitted curve in the direction sought with a large enough effect; inconclusive = small, poorly fitted or top-dose-only effect, or another doubt; inactive = no such curve, though single readings can be large; an effect the other way counts as inactive or inconclusive. Unless noted, % is set by controls: 0 for no effect and ±100 for the full control effect.

SMILES	IL1B secr inh	HT1080NT lethal	HT1080 IDH1KD tx	TDP1 cell CPT	TDP1 cell noCPT
CC1(C)c2ccccc2N2CCC(=O)NC21/C=C/c1ccco1 (stereo not drawn)	2	0%	2%	-4%	u
CN(C)C(=O)/C(C#N)=C\c1cc(Br)c(Sc2ccc(Cl)cc2)o1	-94*	-18%	5%	u	15µM*
CCOC(=O)C1=C(C)N=c2s/c(=C\c3ccc(C(=O)O)cc3)c(=O)n2C1c1ccc(F)cc1 (stereo not drawn)	-7	0%	2%	-11%	1%
CN1CCN(C(c2ccccc2)c2ccccc2)CC1	-14	u	-3%	u	u
COCCC(=O)Nc1c(-c2ccccc2)c2cc(Br)ccc2[nH]c1=O	-27	20%	9%	-4%	6%
O=C1C2C(C(=O)N1/N=C/c1cc([N+](=O)[O-])c(O)cc1O)C1C=CC2C12CC2 (stereo not drawn)	20	2%	1%	-1%	17%
CCCn1nc(NC(=O)c2cccs2)c2cc3ccccc3nc21	-2	-1%	3%	u	u
C(=C\c1ccnc2ccccc12)/c1ccc(N(Cc2ccccc2)Cc2ccccc2)cc1	x	x	x	13µM*	13µM*
C=CCNC(=S)N/N=C/c1ccc(-c2cc(Cl)ccc2Cl)o1	2	1%	2%	u	u
CCCC(=O)c1ccc(N2CCCCCC2)c(F)c1	-8	-1%	-5%[9.24 µM]	u	23µM*
COc1cccc(/C=N/NC(=O)CSc2ccccc2C)c1O	46	u	26µM*	1.2µM*	1.3µM*
COc1ccc(N2CCN(C(=O)c3ccccc3F)CC2)c([N+](=O)[O-])c1	u	7%	3%	u	u
CCOC(=O)N1CCN(Cc2nc3c(c(=O)n(C)c(=O)n3C)n2Cc2cccc3ccccc23)CC1	-4	-10%	-2%	23µM*	u
NC(=O)C1CCN(c2oc(-c3ccc(F)cc3)nc2S(=O)(=O)c2ccccc2)CC1	-2	-9%	-9%	u	u
CCc1ccc(CN(C(=O)c2cc(=O)c3ccc(C)cc3o2)C2CCS(=O)(=O)C2)cc1 (stereo not drawn)	x	x	x	16µM*	u
O=C(Nc1ccc(Br)cc1)c1ccc(Br)c(S(=O)(=O)N2CCCCC2)c1	x	x	x	u	18µM*
CCC(=O)NC(Nc1ncc(C)s1)(C(=O)OC)C(F)(F)F (stereo not drawn)	25	1%	-6%	-12%	-9%
N#CC1=C(SCC(=O)NC23CC4CC(CC(C4)C2)C3)NC(=O)C(C#N)C12CCCCC2 (stereo not drawn)	u	u	u	18µM*	23µM*
CCCCC(CC)CNC(=O)CCCc1nnc2n(CCC)c(=O)c3sccc3n12 (stereo not drawn)	x	x	x	21µM*	23µM*
CCOC(=O)C1=C(COC(=O)[C@@H](NC(=O)c2cccc(C)c2)C(C)C)NC(=O)NC1C (stereo partly drawn)	36	-1%	-7%	10%	-4%
O=C(N/N=C/c1cccs1)c1cccc(S(=O)(=O)Nc2ccc(Cl)cc2)c1	0	12µM*	16µM*	u	u
C=C1SC(Nc2c(C)cccc2C)=NC12CCCCC2	x	-17%	-11%	u	u
CCc1ccc(C2C(C(=O)O)c3ccccc3C(=O)N2C)cc1 (stereo not drawn)	17	8%	16%	5%	-3%
Cn1cc(C(=O)N/N=C/C(Br)=C\c2ccccc2)ccc1=O	-98*	-9%	-28%	2.3µM*	2.9µM*
O=C(Nc1nc(-c2ccncc2)cs1)C1c2ccccc2Oc2ccccc21	9	-25%	-18%	21µM*	13µM*
SMILES	IL1B secr inh	HT1080NT lethal	HT1080 IDH1KD tx	TDP1 cell CPT	TDP1 cell noCPT
Cc1cccc(C2CC(c3ccccc3)=NN2c2ccc(S(N)(=O)=O)cc2)c1 (stereo not drawn)	-22	u	u	u	u
CCCCCCCCCCCCCCCC[n+]1ccc(C)c2ccccc21	x	x	x	0.71µM*	0.79µM*
CCC(=O)N1CCc2cc(Br)cc(S(=O)(=O)CCC(=O)Nc3cccc(CC)c3)c21	x	x	x	-17%	-15%
CN1C2C=C3C(C#N)=C(N)C(C#N)(C#N)C(c4ccc(Br)cc4)C3C1CC2 (stereo not drawn)	-101*	-12%	-6%	u	21µM*
COc1ccc(C2C(C(=O)Nc3ccc(C)cc3C)=C(C)Nc3nc4ccccc4n32)c(OC)c1 (stereo not drawn)	x	x	x	-16%	u
O=C(NCCc1ccccc1)C1CCCN1C(=O)Nc1ccc(Cl)cc1 (stereo not drawn)	12	-10%	0%	16µM*	u
CSc1ncccc1C(=O)Nc1ccc(OC(F)(F)F)cc1	-22	0%	1%	u	15µM*
Cc1cccc(NC(=S)NC2CCCCCC2)c1C	32	-1%	-5%	21µM*	10µM*
Cc1nc(NCc2ccco2)c2oc3ccccc3c2n1	-5	-21%	-1%	u	10µM*
CCc1ccc(S(=O)(=O)NCc2csc(-c3ccccc3)n2)s1	14	-10%	0%	u	u
COc1ccc(N2CCN(c3cc(C)nc4nc(-c5ccc(C)cc5)nn34)CC2)cc1	x	x	x	-1%	-3%
CC(=O)c1cccc(NC(=O)CSc2nc(=O)n(CCN3CCOCC3)c3c2CCC3)c1	-16	-1%	3%	1%	-3%
COc1ccc2[nH]c(S(=O)Cc3ncc(C)c(OC)c3C)nc2n1 (stereo not drawn)	x	x	x	u	27µM*
COc1cc(C(=O)NCC(=O)N2CCN(S(=O)(=O)c3cc(C)ccc3C)CC2)cc(OC)c1OC	91	7.3µM*	6.5µM*	5.8µM*	3.7µM*
O=C(Nc1c(Cl)ccc2nsnc12)c1cccnc1	-3	-1%	3%	-13%	-6%
